High-throughput results as filed in PubChem BioAssay.
TRPML1 blocker: inhibitors of human TRPML1 channel; activity change, negative = inhibition, % (concentration not given with the values); 0.02% of 390,000 active; AID 624415; TRPML1-inducible cells, Ca2+ dye fluorescence, FDSS; hits give low values; inhibition of EC80 agonist-evoked calcium signal; Q9GZU1; in the data active = activity change below about -50%; inconclusive = between about -30% and that limit;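 also: stimulus is agonist 54-4 at its EC80 concentration; % is scaled to controls: 0 for no effect and ±100 for the full control effect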
Target sequence (Q9GZU1 whole entry, looked up): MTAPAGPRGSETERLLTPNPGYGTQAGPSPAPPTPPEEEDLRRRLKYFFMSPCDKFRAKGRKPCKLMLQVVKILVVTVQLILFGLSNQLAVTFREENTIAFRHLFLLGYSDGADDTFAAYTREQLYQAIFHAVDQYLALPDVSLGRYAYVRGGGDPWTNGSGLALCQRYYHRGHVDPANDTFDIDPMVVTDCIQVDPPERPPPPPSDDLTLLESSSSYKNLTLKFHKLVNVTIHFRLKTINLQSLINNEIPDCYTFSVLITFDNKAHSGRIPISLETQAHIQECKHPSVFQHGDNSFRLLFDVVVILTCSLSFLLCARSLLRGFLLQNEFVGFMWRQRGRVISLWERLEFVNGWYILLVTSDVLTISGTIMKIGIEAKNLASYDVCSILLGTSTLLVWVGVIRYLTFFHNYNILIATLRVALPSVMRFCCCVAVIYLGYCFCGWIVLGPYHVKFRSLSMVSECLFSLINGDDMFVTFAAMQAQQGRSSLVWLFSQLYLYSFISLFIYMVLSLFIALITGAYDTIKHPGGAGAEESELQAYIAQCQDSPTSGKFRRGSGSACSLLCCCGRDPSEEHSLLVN
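TRPML1-DL cells, Tet-induced overnight (~16 h, 37 °C) at 1,500 cells/well, were loaded with Ca8 no-wash dye plus quencher for 45-90 min at room temperature. Compounds were pinned during FDSS kinetic reading; agonist 54-4 at EC80 (4 uM final) then added.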
TRPML1 agonist: human mucolipin-1 channel agonism | TRPML1-expressing cells, Ca2+ dye fluorescence, FDSS | activation, % (concentration not given with the values) | 0.12% of 410,000 active; in the data active = activation above about 50%; inconclusive = mostly about 30% to 49%; also: 0% is about no effect
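Tet-induced TRPML1-DL cells, 1,500 per well, cultured overnight, were loaded with a no-wash Ca2+ dye for 45–90 min. Calcium fluorescence was recorded on the FDSS for 110 s after compound addition, before the EC80 agonist (4 uM 54-4) was added.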
TRHR agonist: agonists of human TRH receptor; TRHR cells, calcium flux fluo-8, FDSS agonist mode; P34981; activation, % at 2 µM; 0.18% of 360,000 active; in the data active = activation above about 30%; also: 0% is about no effect
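Read-out: compound-evoked intracellular calcium rise in TRHR cells, fluo-8 dye, kinetic FDSS fluorescence at 1 s/cycle following a 10-cycle baseline. Cells cultured overnight before dye loading (30 min–1.5 h, RT).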
TRHR enhancer: allosteric enhancers of human TRH receptor; TRHR cells, fluo-8 calcium fluorescence, EC20 TRH enhancement; 0.66% of 360,000 active; enhancement, % at 2 µM; in the data active = enhancement above about 30%; also: 0% is about no effect
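TRHR-expressing cells loaded with fluo-8 calcium dye were read kinetically (ex 480/em 530) during compound addition, then stimulated with an EC20 of TRH (10 nM final). Enhancement of the Gq-mediated intracellular calcium response was scored.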
PTAP TSG101 blk: blocks PTAP/TSG101 interaction to inhibit HIV-1 budding. Q99816. Fluorescence polarization, FITC-PTAP peptide / Tsg101 binding. Potency, µM (titrated, usually from 115 µM), for inactives: at the highest dose activity change, negative = inhibition, most hits filed as inhibitors. 340,000 tested, under 10 active; active = well fitted inhibition curve with a large enough effect in the main read-out, with a control signal flat, not every such curve was filed as active; inconclusive = small, poorly fitted or top-dose-only effect, or effect the other way, or a change in a side signal; inactive = no such curve, though single readings can be large or run the other way; also: potency is read from the fitted curve at half-maximal effect; % of control where 0% means no effect
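Fluorescence anisotropy tracks displacement of a FITC-tagged PTAP peptide (50 nM) from the Tsg101 binding domain (10 uM), following a 20 min room-temperature incubation at pH 7.5.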
* hit, by the source's call; u = inconclusive; x = no result given. Most compounds without a hit are left out; they make up all but 0.81% or so of the library.

SMILES	TRPML1 blocker	TRPML1 agonist	TRHR agonist	TRHR enhancer	PTAP TSG101 blk
O=S(=O)(c1ccc2c(c1)OCCO2)N1CCN(S(=O)(=O)c2c(F)ccc(O)c2F)CC1	x	x	0.2	3.6	x
O=S(=O)(c1ccc2ccccc2c1)N1CCCCCC1	9.8	0.4	-0.6	31.2*	0.1%
Oc1ccc(-c2csc(-c3c[nH]c4ccccc34)n2)c(O)c1	24.1	1.5	0.4	39.7*	0.0%
O=C(c1c(F)cccc1F)N1CCCc2ccccc21	7.1	-0.4	0.0	32.2*	-0.7%
CN1CCN(Cc2c(O)ccc3cc(-c4ccccc4)c(=O)oc23)CC1	-14.2	8.7	2.0	0.1	x
Cc1cc2oc(=O)cc(CN3CCC(C)CC3)c2cc1Cl	6.6	-0.3	0.2	30.2*	-9.3%
O=c1oc2c(CN3CCCCC3)c(O)ccc2cc1-c1nc2ccccc2[nH]1	10.5	18.6	261.2*	39.8*	u
CC(C)c1ccc(CNC(=O)C(=O)NCCCn2ccnc2)cc1	1.5	-0.5	0.1	31.9*	-1.4%
CN(C)c1ccc(C(I)C(I)c2ccnc3ccccc23)cc1 (configuration not stated)	x	18.5	x	x	x
CN(C)c1ccc(/C=C/c2ccnc3ccccc23)cc1	x	19.9	x	x	x
N#Cc1nc(Nc2cccc(Br)c2)nc(NC2CCCC2)n1	x	x	-1.1	-4.2	x
Nc1cccc(CP(=O)(c2ccccc2)c2ccccc2)c1	6.8	2.1	0.3	31.4*	-0.4%
CCc1c(C)nc(SCC(=O)CC(=O)OC(C)C)c(C#N)c1C	2.1	51.3*	0.0	0.3	-4.3%
CN(C)c1ccc(C(=O)/C=C/c2ccc(Br)cc2)cc1	-2.7	1.6	0.4	-4.5	9.0%
CN(CC(=O)Nc1ccccc1Sc1ccccc1)C1CCCCC1	u	60.2*	1.2	14.0	0.1%
COC(=O)c1nc(Nc2cc(F)cc(F)c2)nc(NC2CCCC2)n1	x	x	2.0	-1.1	x
CC1(C)CCC(c2ccc(Cl)cc2)=C(CN2CCN(c3ccc(C(=O)NS(=O)(=O)c4ccc(N[C@H](CCN5CCOCC5)CSc5ccccc5)c(S(=O)(=O)C(F)(F)F)c4)cc3)CC2)C1	x	-0.1	x	x	x
COc1ccc(-c2c(C)nn3c(-c4ccccc4)cc(C)nc23)cc1OC	19.9	-0.6	1.0	35.8*	x
OC(CN1CCCCC1)c1ccccc1 (configuration not stated)	x	0.1	x	x	x
COc1cccc(N2CCN(c3ncnc4c3c(-c3ccccc3)cn4-c3cccc(C(F)(F)F)c3)CC2)c1	-17.8	53.1*	-0.4	3.4	x
Cc1ccccc1OCC(=O)NNC(=O)CCc1ccccc1	-2.7	0.3	-0.5	31.8*	-2.7%
COc1ccc(Cn2nnnc2C(c2ccccn2)N2CCN(c3cc(Cl)ccc3C)CC2)cc1 (configuration not stated)	-14.1	74.3*	1.6	0.9	-5.0%
COCC(=O)N(Cc1cc2cc(C)ccc2[nH]c1=O)c1cccc(C)c1C	10.8	-0.1	0.3	3.4	-0.4%
Cn1nc(-c2ccc(OCC(=O)Nc3ccc(Cl)cc3)cc2)c2ccccc2c1=O	49.0	-1.2	-0.9	35.3*	x
Cc1cc[n+](CC(=O)c2ccc(F)cc2)c2ccccc12	x	-0.6	x	x	x
SMILES	TRPML1 blocker	TRPML1 agonist	TRHR agonist	TRHR enhancer	PTAP TSG101 blk
COc1cc2nc(N(C)C)nc(NC3CCN(C)CC3)c2cc1OC	x	-0.3	x	x	x
O=[N+]([O-])c1ccc(Nc2nc(NCCN3CCOCC3)nc(Nc3ccc(Cl)cc3)n2)cc1	x	0.2	x	x	x
COC(=O)C1CCN(C(=O)COC(=O)Cc2c[nH]c3ccccc23)CC1	-8.3	-0.4	0.6	37.1*	-1.5%
CCc1ccccc1NC(=O)CSc1nnc(C2CC2)n1CC1CCCO1 (configuration not stated)	18.5	0.0	-1.7	30.8*	-5.7%
COc1cc(/C=C2/SC(=S)N(CC3CCCO3)C2=O)ccc1O (configuration not stated)	2.5	u	64.2*	8.2	13.0%
Cc1ccc(C)c(-c2nc(Cn3c(=O)cc(-c4ccccc4)c4c(C)nn(C)c43)c(C)o2)c1	17.2	0.7	31.7*	2.9	x
CC(=O)NNc1ncnc2c1cnn2-c1ccc(C)c(Cl)c1	17.8	0.1	0.6	31.4*	-3.1%
COc1cc(/C=N/NC(=O)c2ccc(-c3ccccc3)cc2)cc(OC)c1OC	-7.1	0.5	0.1	8.6	-2.7%
CC1=C(C(=O)N2CCN(c3ccc(Cl)cc3)CC2)C2(CCC(C)CC2)OC1=O (configuration not stated)	74.5	2.6	-0.5	50.5*	x
CC(=O)N1c2ccc(S(=O)(=O)NCCC(=O)N3CCC(C)CC3)cc2CC1C (configuration not stated)	-14.6	0.4	-0.1	32.3*	-1.3%
CC(C)C[C@H](N)c1cn([C@@H](CCCCN)C(=O)N2CCNCC2)nn1	11.4	0.0	-0.3	31.3*	-3.8%
O=C(Cn1cc(CNC(=O)c2ccccc2)nn1)Nc1cc(C(F)(F)F)ccc1Cl	x	x	-3.0	1.8	x
Cc1cccc(CC(=O)c2c[nH]c3ccccc23)c1	5.9	0.6	0.7	30.7*	-3.2%
O=C(O)c1ccc(-c2ccc(/C=N/Nc3ccc([N+](=O)[O-])cc3)o2)cc1	x	x	122.5*	35.8*	u
CCCn1c(=O)c2sccc2n2c(CCCC(=O)NC3CCC(C)CC3)nnc12 (configuration not stated)	16.8	-0.6	-0.3	36.7*	x
CCOC(=O)N1CCN(/[N+]([O-])=N/OCOC)CC1	-6.7	0.8	x	x	x
CC1CCN(c2ccc3c(c2)S(=O)(=O)c2cccc(C(=O)NCc4cccc(F)c4)c2C3=O)CC1	0.8	u	53.4*	-1.1	u
O=[N+]([O-])c1cccc(C(O)C23CN4CN(CN(C4)C2)C3)c1 (configuration not stated)	8.3	-0.1	0.5	-2.3	1.1%
CCOc1ccccc1C(=O)NCC(=O)N1CCN(Cc2ccc3c(c2)OCO3)CC1	1.1	1.2	-0.3	33.3*	-1.4%
Cc1cc2c(s1)c1cnn(Cc3ccc(Br)cc3)c(=O)c1n2C	x	x	-2.3	-1.4	x
COc1cccc(C(=O)NNC2=C(C(=O)C(F)(F)F)CCC2)c1	0.7	-0.5	0.0	33.2*	-0.5%
COC(=O)c1c(NC(=O)C2CC=CCC2C(=O)O)sc2c1CCCCC2 (configuration not stated)	-1.6	-0.5	0.5	30.7*	-3.9%
COC(=O)c1cc2c(=O)c3ccccc3oc2nc1/C=C/N(C)C	1.2	-0.4	35.4*	-1.8	8.7%
N#C/C(=C(/O)c1ccc(F)cc1)c1nc2ccccc2s1	12.0	0.4	1.5	-3.1	-5.5%
